Laboratory results as given in PubChem BioAssay (NCATS).
Inconclusive results are not listed. A call without a number means that no potency is given here. Active and inactive are the calls of the source. Calls follow the shape of the dose curve; as a rule, active = well fitted inhibition curve with a large enough effect; inconclusive = small, poorly fitted or top-dose-only effect; inactive = flat fitted curve, though single readings scatter. Bridge positions count the residues as written; N and C are the ends. Square brackets hold non-standard residues; d marks the D form. Peptide text beside a SMILES is read from it. * marks the point of attachment. Ileψ(thiazoline)Cys = CC[C@H](C)[C@H](N)C1=N[C@H](C(=O)*)CS1; d(aIle) = CC[C@H](C)[C@@H](N)C(=O)O; dOrn = NCCC[C@@H](N)C(=O)O

What follows are compounds tested on AA1029 (assay: qHTS profiling for inhibitors of Plasmodium falciparum proliferation (AID 504749; also: nearly all actives have a fitted effect of over 60% in size)). Details: P. falciparum in erythrocytes, SYBR Green DNA, 72 h; series mostly up to 12.8 µM.
Summary of the method: (§1)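 In a 72 h erythrocytic culture (37 C, humidified, 5% CO2) at 2.5% hematocrit and 0.3% starting parasitemia, compounds were tested; SYBR Green I in detergent lysis buffer stained parasite DNA overnight.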
Potency is read from the fitted curve at half-maximal effect.

Row | Structure (SMILES) | Potency
1 | C[C@@H]1C[C@H]2[C@@H]3C[C@H](F)C4=CC(=O)C=C[C@@]4(C)[C@]3(F)[C@H](O)C[C@]2(C)[C@@]1(O)C(=O)CO | inactive
2 | C[C@H](O)Cn1cnc2c1c(=O)n(C)c(=O)n2C | inactive
3 | CCCCC[C@H](O)/C=C\[C@@H]1[C@H](O)CC(=O)[C@@H]1CCCCCCC(=O)O | inactive
4 | CC(=C(CCOP(=O)(O)O)SC(=O)c1ccccc1)N(C=O)Cc1cnc(C)nc1N | inactive
5 | NC[C@@H]1O[C@@H](O[C@H]2[C@H](O)[C@H](O[C@@H]3O[C@H](CO)[C@@H](O)[C@H](N)[C@@H]3O)[C@@H](N)C[C@H]2N)[C@H](N)C[C@@H]1O | inactive
6 | CCc1c(C)[nH]c2c1C(=O)[C@H](CN1CCOCC1)CC2 | inactive
7 | CCC(=O)OCC(=O)[C@@]1(OC(=O)CC)[C@H](C)C[C@@H]2[C@@H]3[C@H]([C@@H](O)C[C@@]21C)[C@]1(C)C=CC(=O)C=C1C[C@@H]3Cl | inactive
8 | CC[C@H](C)[C@H](N)C1=N[C@H](C(=O)N[C@@H](CC(C)C)C(=O)N[C@@H](CCC(=O)O)C(=O)N[C@@H](C(=O)N[C@H]2CCCCNC(=O)[C@@H](CC(N)=O)NC(=O)[C@@H](CC(=O)O)NC(=O)[C@@H](Cc3cnc[nH]3)NC(=O)[C@@H](Cc3ccccc3)NC(=O)[C@@H]([C@@H](C)CC)NC(=O)[C@@H](CCCN)NC2=O)[C@@H](C)CC)CS1 ({Ileψ(thiazoline)Cys}-LE[d(aIle)]K[dOrn][d(aIle)][dF][dH][dD][dN]; lactam 4-C) | inactive
9 | O=C(N/N=C\c1ccc([N+](=O)[O-])o1)c1ccc(O)cc1 | 3.98 µM (active)
10 | CCOC(=O)O[C@@H](C)OC(=O)[C@@H]1N2C(=O)[C@@H](NC(=O)[C@@H](N)c3ccccc3)[C@H]2SC1(C)C | inactive
11 | Cc1ccsc1/C=C\C1=NCCCN1C | inactive
12 | O=C(O)COCCN1CCN([C@@H](c2ccccc2)c2ccc(Cl)cc2)CC1 | inactive
13 | C#C[C@]1(O)CC[C@@H]2[C@H]3CCC4=CCCC[C@@H]4[C@@H]3CC[C@@]21C | inactive
14 | CC1(C)[C@@H](OC(=O)CCC(=O)O)CC[C@@]2(C)[C@H]1CC[C@@]1(C)[C@H]2C(=O)C=C2[C@H]3C[C@](C)(C(=O)O)CC[C@]3(C)CC[C@@]21C | inactive
15 | C[C@H](CCC(=O)O)[C@H]1CC[C@@H]2[C@@H]3[C@@H](O)C[C@H]4C[C@@H](O)CC[C@@]4(C)[C@H]3CC[C@@]21C | inactive

The compounds below were run on AS120 in the same assay as above. Details: P. falciparum in erythrocytes, SYBR Green DNA, 72 h; series mostly up to 12.8 µM.
Summary of the method: as §1

Row | Structure (SMILES) | Potency
16 | C[C@@H]1C[C@H]2[C@@H]3C[C@H](F)C4=CC(=O)C=C[C@@]4(C)[C@]3(F)[C@H](O)C[C@]2(C)[C@@]1(O)C(=O)CO | inactive
17 | C[C@H](O)Cn1cnc2c1c(=O)n(C)c(=O)n2C | inactive
18 | CCCCC[C@H](O)/C=C\[C@@H]1[C@H](O)CC(=O)[C@@H]1CCCCCCC(=O)O | inactive
19 | CC(=C(CCOP(=O)(O)O)SC(=O)c1ccccc1)N(C=O)Cc1cnc(C)nc1N | inactive
20 | NC[C@@H]1O[C@@H](O[C@H]2[C@H](O)[C@H](O[C@@H]3O[C@H](CO)[C@@H](O)[C@H](N)[C@@H]3O)[C@@H](N)C[C@H]2N)[C@H](N)C[C@@H]1O | inactive
21 | CCc1c(C)[nH]c2c1C(=O)[C@H](CN1CCOCC1)CC2 | inactive
22 | C=C1c2c(Cl)ccc(O)c2C(O)=C2C(=O)[C@@]3(O)C(O)=C(C(N)=O)C(=O)[C@@H](N(C)C)[C@@H]3[C@@H](O)[C@H]12 | inactive
23 | CC[C@H](C)[C@H](N)C1=N[C@H](C(=O)N[C@@H](CC(C)C)C(=O)N[C@@H](CCC(=O)O)C(=O)N[C@@H](C(=O)N[C@H]2CCCCNC(=O)[C@@H](CC(N)=O)NC(=O)[C@@H](CC(=O)O)NC(=O)[C@@H](Cc3cnc[nH]3)NC(=O)[C@@H](Cc3ccccc3)NC(=O)[C@@H]([C@@H](C)CC)NC(=O)[C@@H](CCCN)NC2=O)[C@@H](C)CC)CS1 ({Ileψ(thiazoline)Cys}-LE[d(aIle)]K[dOrn][d(aIle)][dF][dH][dD][dN]; lactam 4-C) | inactive
24 | O=C(N/N=C\c1ccc([N+](=O)[O-])o1)c1ccc(O)cc1 | 2.82 µM (active)
25 | CCOC(=O)O[C@@H](C)OC(=O)[C@@H]1N2C(=O)[C@@H](NC(=O)[C@@H](N)c3ccccc3)[C@H]2SC1(C)C | inactive
26 | Cc1ccsc1/C=C\C1=NCCCN1C | inactive
27 | O=C(O)COCCN1CCN([C@@H](c2ccccc2)c2ccc(Cl)cc2)CC1 | inactive
28 | C#C[C@]1(O)CC[C@@H]2[C@H]3CCC4=CCCC[C@@H]4[C@@H]3CC[C@@]21C | inactive
29 | CC1(C)[C@@H](OC(=O)CCC(=O)O)CC[C@@]2(C)[C@H]1CC[C@@]1(C)[C@H]2C(=O)C=C2[C@H]3C[C@](C)(C(=O)O)CC[C@]3(C)CC[C@@]21C | inactive
30 | C[C@H](CCC(=O)O)[C@H]1CC[C@@H]2[C@@H]3[C@@H](O)C[C@H]4C[C@@H](O)CC[C@@]4(C)[C@H]3CC[C@@]21C | inactive
